The source of these data is PubChem BioAssay (Tox21).

Values without a mark were called inactive. Results filed as inconclusive are left out. Active and inactive are the calls of the source. Unless noted, calls follow the shape of the dose curve; as a rule, active = well fitted curve in the direction sought with a large enough effect in the repeat runs; inconclusive = weak or mixed curves; inactive = no such curve, though single readings can be large; an effect the other way counts as inactive or inconclusive.

Assay [1] in a line: qHTS assay to identify small molecule antagonists of the estrogen related receptor (ERR) signaling pathway from Tox21 library - cell viability counter screen (AID 1224834). Also: % is scaled to controls: 0 for no effect and ±100 for the full control effect; nearly all actives have a fitted effect of over 30% in size. Put shortly: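 Cytotoxicity of test substances is gauged in the same ERR cells used for the antagonist screen, after 17.5 h of compound treatment at 37 C, by CellTiter-Fluor fluorescence measured after 30 min.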

The target of assay [2] is Luciferin 4-monooxygenase (Photinus pyralis) (UniProt P08659). As to the kind of experiment: qHTS assay to identify small molecule inhibitors of firefly luciferase (AID 1224835). Also: nearly all actives have a fitted effect of over 25% in size. Also: potency is read from the fitted curve at half-maximal effect. In outline: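 Inhibition of purified Photinus luciferase is measured by luminescence. Substrate levels (D-luciferin, ATP) sit at their KM values. Each compound is tested in a concentration series.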
Sequence of Luciferin 4-monooxygenase (Photinus pyralis) (P08659 whole entry, looked up): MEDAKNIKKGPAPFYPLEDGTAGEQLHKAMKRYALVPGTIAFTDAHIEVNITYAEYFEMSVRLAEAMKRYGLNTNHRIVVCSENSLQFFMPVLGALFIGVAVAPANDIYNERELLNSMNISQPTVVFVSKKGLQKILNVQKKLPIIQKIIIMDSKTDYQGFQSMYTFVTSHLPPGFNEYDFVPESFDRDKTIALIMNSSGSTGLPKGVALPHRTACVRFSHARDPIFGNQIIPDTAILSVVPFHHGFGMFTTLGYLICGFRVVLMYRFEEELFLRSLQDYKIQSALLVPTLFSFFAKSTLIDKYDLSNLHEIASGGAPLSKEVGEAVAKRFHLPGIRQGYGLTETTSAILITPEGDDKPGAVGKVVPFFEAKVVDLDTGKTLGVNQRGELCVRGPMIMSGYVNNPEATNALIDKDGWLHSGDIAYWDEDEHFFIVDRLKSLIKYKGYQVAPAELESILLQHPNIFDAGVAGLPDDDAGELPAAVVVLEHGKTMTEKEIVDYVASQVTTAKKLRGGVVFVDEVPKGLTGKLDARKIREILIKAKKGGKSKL

Assay [3] can be described thus: qHTS assay to identify small molecule agonists of the constitutive androstane receptor (CAR) signaling pathway - cell viability counter screen (AID 1224836). Also: % is scaled to controls: 0 for no effect and ±100 for the full control effect; nearly all actives have a fitted effect of over 45% in size. Put shortly:
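Using CellTiter-Fluor, viability of HepG2 cells harbouring hCAR and CYP2B6-2.2kb was measured following 23 h incubation with a 15-concentration compound series plus PK11195 (0.75 uM final).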
(In general: Quantitative high-throughput screening tests each substance at several concentrations.)

A short description of assay [4]: qHTS assay to identify small molecule antagonists of the constitutive androstane receptor (CAR) signaling pathway - cell viability counter screen (AID 1224837). Also: % is scaled to controls: 0 for no effect and ±100 for the full control effect; nearly all actives have a fitted effect of over 45% in size. In outline:
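Multiplexed cytotoxicity read-out for the CAR antagonist screen: double-stable HepG2-CYP2B6-hCAR cells co-treated with 50 nM CITCO (final) and compound over 15 concentrations, incubated 23 hr, then assessed by CellTiter-Fluor fluorescence.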

For assay [5], the target named is Nuclear receptor subfamily 1 group I member 3 (Homo sapiens) (UniProt Q14994). As to the kind of experiment: qHTS assay to identify small molecule antagonists of the constitutive androstane receptor (CAR) signaling pathway (AID 1224838). Also: % is scaled to controls: 0 for no effect and ±100 for the full control effect; nearly all actives have a fitted effect of over 40% in size. Put shortly: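 Compounds were titrated across 15 concentrations onto HepG2 cells double-stably expressing hCAR and a CYP2B6-2.2kb reporter, together with 50 nM CITCO (final). After 24 h at 37 C, luciferase activity was measured by luminescence.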
Sequence of Nuclear receptor subfamily 1 group I member 3 (Homo sapiens) (Q14994 whole entry, looked up): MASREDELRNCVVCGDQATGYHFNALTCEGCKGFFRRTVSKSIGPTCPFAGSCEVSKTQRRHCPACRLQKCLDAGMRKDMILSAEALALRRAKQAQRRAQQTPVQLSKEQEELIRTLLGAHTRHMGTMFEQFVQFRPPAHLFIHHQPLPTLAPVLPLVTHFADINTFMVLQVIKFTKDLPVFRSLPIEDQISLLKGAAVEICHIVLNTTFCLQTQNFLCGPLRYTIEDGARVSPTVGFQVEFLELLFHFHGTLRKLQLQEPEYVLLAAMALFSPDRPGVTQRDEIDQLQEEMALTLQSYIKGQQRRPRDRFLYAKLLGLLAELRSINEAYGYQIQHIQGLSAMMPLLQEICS

Assay [6] can be described thus: qHTS assay to identify small molecule antagonists of the estrogen related receptor signaling pathway with the pleiotropic PPARgamma coactivator (PGC) from Tox21 10K library - cell viability counter screen (AID 1224840; active = well fitted cell-killing curve with a large enough effect in the repeat runs, not every such curve was filed as active; also: % is scaled to controls: 0 for no effect and ±100 for the full control effect; nearly all actives have a fitted effect of over 40% in size). Put shortly: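 Step one, plate 2,000 PGC/ERR cells per well; step two, incubate 6 h at 37 C/5% CO2; step three, pin-transfer compounds; step four, incubate 17.5 h; step five, add CellTiter-Fluor and read fluorescence after 30 min.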

Assay [7] can be described thus: qHTS assay to identify small molecule antagonists of the estrogen related receptor signaling pathway with the pleiotropic PPARgamma coactivator (PGC) from Tox21 10K library (AID 1224841; call rule not given here; also: potency is read from the fitted curve at half-maximal effect; actives are mostly falling curves and most rising ones were filed inactive; nearly all actives have a fitted effect of over 50% in size). Put shortly: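 Antagonism in this quantitative HTS is taken from loss of luciferase signal in PGC/ERR cells. Cells (2,000/well) are treated with compounds in DMSO after a 6 h settling period and read by One-Glo luminescence after 18 h.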

A short description of assay [8]: qHTS assay to identify small molecule agonists of the estrogen related receptor signaling pathway with the pleiotropic PPARgamma coactivator (PGC) from Tox21 10K library (AID 1224842). Also: % is scaled to controls: 0 for no effect and ±100 for the full control effect; nearly all actives have a fitted effect of over 15% in size. In outline: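 Luminescence from One-Glo (30 min, room temperature) measured after PGC/ERR cells had 18 h at 37 C with pinned compound (23 nL in DMSO). Cells had been seeded at 2,000 per well and pre-incubated 6 h.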

In assay [9] the target is Thyrotropin receptor (Homo sapiens) (UniProt P16473). Briefly: qHTS assay to identify small molecule agonists of the thyroid stimulating hormone receptor (TSHR) signaling pathway (AID 1224843; calls by dose curve; also: % is scaled to controls: 0 for no effect and ±100 for the full control effect; nearly all actives have a fitted effect of over 45% in size). Put shortly: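 Screening of the Tox21 10K collection used HEK293 cells engineered with TSHR at 800 cells per well. After a 30-min room-temperature compound exposure, HTRF cAMP reagents were added and fluorescence recorded 1 h later.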
Sequence of Thyrotropin receptor (Homo sapiens) (P16473 whole entry, looked up): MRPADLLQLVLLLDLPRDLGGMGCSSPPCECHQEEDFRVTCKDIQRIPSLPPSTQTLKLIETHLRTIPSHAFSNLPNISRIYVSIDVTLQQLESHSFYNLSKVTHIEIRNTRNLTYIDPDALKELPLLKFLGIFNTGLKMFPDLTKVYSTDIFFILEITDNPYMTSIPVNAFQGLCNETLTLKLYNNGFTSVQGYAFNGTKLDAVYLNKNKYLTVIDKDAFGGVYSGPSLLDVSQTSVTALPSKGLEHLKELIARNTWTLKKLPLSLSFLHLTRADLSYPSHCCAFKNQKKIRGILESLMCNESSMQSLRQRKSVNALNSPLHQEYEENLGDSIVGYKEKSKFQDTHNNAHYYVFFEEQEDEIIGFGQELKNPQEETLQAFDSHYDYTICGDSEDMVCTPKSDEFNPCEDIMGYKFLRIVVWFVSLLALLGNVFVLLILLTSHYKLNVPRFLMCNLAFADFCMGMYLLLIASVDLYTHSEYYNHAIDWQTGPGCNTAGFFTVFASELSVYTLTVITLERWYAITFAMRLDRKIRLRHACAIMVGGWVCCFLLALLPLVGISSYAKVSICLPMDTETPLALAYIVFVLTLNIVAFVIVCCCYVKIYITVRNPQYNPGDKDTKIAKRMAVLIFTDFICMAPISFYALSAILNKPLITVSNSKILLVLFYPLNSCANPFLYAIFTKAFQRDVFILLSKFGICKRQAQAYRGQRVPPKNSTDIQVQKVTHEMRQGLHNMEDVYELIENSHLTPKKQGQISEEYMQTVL

Assay [10] can be described thus: qHTS assay to identify small molecule agonists of the hypoxia (HIF-1) signaling pathway - cell viability counter screen (AID 1224844; calls by dose curve; also: % is scaled to controls: 0 for no effect and ±100 for the full control effect; nearly all actives have a fitted effect of over 50% in size). In outline:
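Tox21 10K compounds were added to HRE-bla ME-180 cells (0.5% dialyzed FBS) and incubated 17 hrs at 37C; ATP-based CellTiter-Glo luminescence then reported cell viability in the same wells.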

A short description of assay [11]: qHTS assay to identify small molecule agonists of H2AX (AID 1224845; active = well fitted activation curve with a large enough effect in the signal ratio in the repeat runs, not every such curve was filed as active; the % refers to the signal ratio; also: % is scaled to controls: 0 for no effect and ±100 for the full control effect). In outline: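 Phospho-H2AX Ser139 measured by HTRF (ex 320 nm; em 665 and 620 nm) after 24 hr antibody incubation. Compounds, 15 concentrations, 0.76% DMSO, were applied to CHO-K1 cells for 3hr at 37C before lysis.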
The nature of assay [12]: qHTS assay to identify small molecule agonists of the hypoxia (HIF-1) signaling pathway (AID 1224846; active = well fitted activation curve with a large enough effect in the signal ratio in the repeat runs, not every such curve was filed as active; the % refers to the signal ratio; also: % is scaled to controls: 0 for no effect and ±100 for the full control effect). Put shortly:
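Steps: seed ME-180 HRE-bla cells (2,000/well, 0.5% dialyzed FBS); incubate 5 hrs at 37C; pin-transfer compounds or DMSO; incubate 17 hrs; add LiveBLAzer B/G substrate CCF4-AM; measure reporter activation by FRET.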

A short description of assay [13]: qHTS assay to identify small molecule agonists of H2AX - cell viability counter screen (AID 1224847; calls by dose curve; also: top concentration of the series differs between compounds; % is scaled to controls: 0 for no effect and ±100 for the full control effect; nearly all actives have a fitted effect of over 30% in size). In outline: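 Quantitative HTS viability measurement: CHO-K1 wild-type cells in serum (10% FBS) medium, short 3 hr drug exposure at 37C with 0.76% DMSO, CellTiter-Glo luminescent detection.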
A short description of assay [14]: qHTS assay to identify small molecule antagonists of the estrogen related receptor (ERR) signaling pathway from Tox21 library (AID 1224848). Also: nearly all actives have a fitted effect of over 50% in size. Also: potency is read from the fitted curve at half-maximal effect. In outline:
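Antagonist-mode screen of the Tox21 10K library in an NTP-provided ERR reporter cell line; 18 h compound exposure at 37 C, luminescence measured with ONE-Glo.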

A short description of assay [15]: qHTS assay to identify small molecule agonists of the estrogen related receptor (ERR) signaling pathway from Tox21 library (AID 1224849; calls by dose curve; also: % is scaled to controls: 0 for no effect and ±100 for the full control effect; nearly all actives have a fitted effect of over 15% in size). To be noted: ERR reporter cell line, ONE-Glo luciferase, 18 h; at 92.4 µM (top of the series) unless noted. In outline:
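Agonist signal is luciferase luminescence from an ERR reporter cell line treated 18 h at 37 C with DMSO-dissolved compounds, read 30 min after ONE-Glo addition at room temperature.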

Assay [16] in a line: A CellTox Green Cytotoxicity Assay to monitor cytotoxicity in HEK293 cells - 0 hour (AID 1224869). Also: % is scaled to controls: 0 for no effect and ±100 for the full control effect; nearly all actives have a fitted effect of over 50% in size. Put shortly:
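Cytotoxicity was tracked continuously in HEK293 cells by a DNA-binding dye excluded from viable cells. Compounds were transferred in DMSO 5 h after seeding; fluorescence was recorded at intervals up to 40 h.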

Assay [17] deals with Nuclear receptor subfamily 1 group I member 3 (Homo sapiens) (UniProt Q14994). Briefly: qHTS assay to identify small molecule agonists of the constitutive androstane receptor (CAR) signaling pathway (AID 1224839). Also: nearly all actives have a fitted effect of over 15% in size. Also: potency is read from the fitted curve at half-maximal effect. As to activation: % is scaled to controls: 0 for no effect and ±100 for the full control effect. In outline: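 Double-stable HepG2 cells (hCAR, CYP2B6-2.2kb) seeded 4 h before compound addition. Exposure 24 h with 0.75 uM PK11195 final. Luciferase detected by ONE-Glo.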

A short description of assay [18]: qHTS RealTime-Glo MT Cell Viability Assay in HepG2 cells - 24 hour (AID 1224867). Put shortly:
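HepG2 cells (600/well) were dispensed with RealTime-Glo reagents, incubated 5 h at 37 °C, then treated with compounds in DMSO for up to 40 h. Nonlytic NanoLuc luminescence reflecting viable cells was read at each stated time point.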

Assay [19] can be described thus: qHTS RealTime-Glo MT Cell Viability Assay in HEK293 cells - 32 hour (AID 1224868). Also: nearly all actives have a fitted effect of over 50% in size. Also: potency is read from the fitted curve at half-maximal effect. Put shortly:
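HEK293 cells seeded with NanoLuc/prosubstrate reagent, rested 5 h at 37 C, then dosed and kept at 37 C up to 40 h. Nonlytic real-time luminescence from viable cells read at 0, 8, 16, 24, 32 and 40 h.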

For the molecule `CC(C)N(C(=O)COc1nnc(C(F)(F)F)s1)c1ccc(F)cc1`, the Potency entry in assay [1], in assay [2], in [3], in assay [4], in assay [5] and in assay [6] was “inactive” throughout. The Potency result in [8], in assay [9], in assay [10], in assay [11], in assay [13] and in [16] was “inactive” throughout. Further, the Potency in assay [7] was 38.6 µM (active); in assay [14] it was 54.5 µM (active). Besides, the molecule was called inactive in [12]. In addition, the activity change, positive = activation in assay [15] is -34.1%.
Consider `COP(=S)(OC)Oc1cc(Cl)c(I)cc1Cl`, for which the Potency entry in assay [1], in [3], in [4], in [5], in [6] and in assay [9] was “inactive” each time. Besides, the Potency entry in assay [11], in [18] and in assay [19] was “inactive” each time. For the same molecule, the Potency in [2] is 79.6 µM (active); in assay [17], 54.5 µM (active). The call in assay [12] was inactive.
Turning to `CCN(C)N=O`, the Potency entry in [1], in [2], in assay [3], in assay [4], in [5] and in [17] was “inactive” each time. The Potency result in [6], in assay [9], in [10], in [11], in [13] and in assay [18] was “inactive” each time. The Potency entry in assay [19] and in assay [16] was “inactive” each time. In [12], the call was inactive.
As for `O=C=Nc1ccc(Cl)cc1`, the Potency entry in assay [1], in assay [3], in assay [4], in assay [5], in assay [6] and in assay [11] was “inactive” in each case. Moreover, the Potency entry in assay [13], in [18], in [19] and in assay [16] was “inactive” throughout. In addition, the results for the Potency in [2] and in [17] were 5.64 µM (active) and 6.86 µM (active), respectively.
Take `COC(=O)C(Br)CBr` (centres undefined): the Potency result in [1], in assay [2], in assay [3], in [4], in assay [5] and in assay [17] was “inactive” in each case. The Potency result in [6], in assay [8], in [11], in assay [13], in assay [14] and in [18] was “inactive” each time. The Potency result in [19] and in assay [16] was “inactive” in each case. Moreover, the activity change, positive = activation in [15] was -11.9%.
With `N#CCc1ccccc1`, the Potency result in assay [1], in assay [2], in assay [3], in [4], in assay [5] and in assay [17] was “inactive” in each case. Also, the Potency entry in [6], in assay [9], in assay [10], in assay [11], in [13] and in [18] was “inactive” each time. For the same molecule, the Potency entry in assay [19] and in [16] was “inactive” throughout. For the same molecule, the result in [12] was inactive.
Take `Nc1nc(N)nc(N)n1`: the Potency entry in assay [1], in assay [2], in assay [3], in assay [4], in assay [5] and in assay [17] was “inactive” each time. In addition, the Potency entry in assay [6], in [9], in assay [10], in assay [11], in [13] and in assay [18] was “inactive” in each case. Moreover, the Potency entry in assay [19] and in assay [16] was “inactive” throughout. For the same molecule, the call in assay [12] was inactive.
Take `CNC(C)Cc1ccccc1OC` (centres undefined): the Potency entry in [1], in assay [2], in assay [3], in assay [4], in assay [5] and in assay [17] was “inactive” throughout. The Potency entry in assay [6], in assay [9], in assay [10], in assay [11], in assay [13] and in assay [18] was “inactive” each time. Further, the Potency entry in assay [19] and in assay [16] was “inactive” throughout. Further, the result in [12] was inactive.
Regarding `O=C1C(Cl)C(CCl)CN1c1cccc(C(F)(F)F)c1` (centres undefined), the Potency result in [1], in [2], in assay [3], in [4], in assay [5] and in assay [17] was “inactive” each time. The Potency entry in assay [6], in [8], in assay [10], in [11] and in [18] was “inactive” each time. Besides, the outcome in assay [12] was inactive. In addition, the activity change, positive = activation in assay [15] is -29.4%. Besides, the Potency in assay [19] was 24.5 µM (active).
